Experiment [1] can be described thus: qHTS to identify inhibitors of the type 1 interferon - major histocompatibility complex class I in skeletal muscle: primary screen against the NCATS LOPAC collection (AID 1347405).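 Further: human myoblasts with HiBiT tag on endogenous HLA-B stimulated by IFN-beta; lytic HiBiT luminescence reporting HLA-B protein level.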 Further: potency means the concentration at half of the fitted maximal effect. In a few lines: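 HLA-B HiBiT myoblasts, IFN-b 4 ng/ml, dexamethasone-free medium; compounds 7-pt 1:4.3 titration, top 46 uM final; 24 h at 37 C; Nano-Glo HiBiT lytic reagent, 10 min RT, luminescence.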
(In general: Quantitative high-throughput screening tests each substance at several concentrations.)

The nature of experiment [2]: qHTS for inhibitors of adenylyl cyclases using a fission yeast platform: a pilot screen against the NCATS LOPAC library (AID 1347410).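 Further: plate controls were DMSO vehicle for no effect and DPI positive control for full effect.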 The essentials: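 Read-out: fbp1-GFP fluorescence by laser scanning cytometry (488 nm laser), a gain of signal when AC/cAMP-PKA signalling is inhibited. Strain CHP2027 expressing AC9, GNAS and PDE4D2; compounds at up to 57 µM; 18 h, 30C.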

Experiment [3] can be described thus: Validation qHTS assay for inhibitors of Activation Induced Cytidine Deaminase (AID): UDG Counterscreen signal (AID 1347427). Further: 0% is about no effect. In a few lines:
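Fluorescence at 560 nm excitation, 665 nm emission reports UDG signal after 250 mM NaOH (2x) addition and 30 min. Enzymes (AID 1 uM, UDG 2 U/mL, at 4/3x) preincubated 10 min with compound, then 4 h with 4x 250 nM DJC20/DJC23 substrate at room temperature.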

For experiment [4], the target named is Single-stranded DNA cytosine deaminase (Homo sapiens) (UniProt Q9GZX7). Description: Validation qHTS assay for inhibitors of Activation Induced Cytidine Deaminase (AID): AID signal (AID 1347429). Further: on the % scale 0 is the no-effect control and ±100 the full control effect. The essentials:
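AID+UDG coupled FRET deamination; cpds up to 114 uM final; DJC20/DJC23 substrate, 4 hr RT; NaOH stop, 30 min RT; read Ex 540/Em 590.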

Experiment [5] has as its target Calcium and integrin-binding protein 1 (Homo sapiens) (UniProt Q99828). Description: Validation qHTS for Identification of Calcium Integrin Binding protein 1 (CIB1) Competitor (AID 1508618). Further: potency means the concentration at half of the fitted maximal effect. The essentials: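 CIB1-GST (1 uM final) in 5 mM HEPES pH 7.4, 125 mM NaCl, 5 mM CaCl2, 0.01% Tween20 was preincubated 15 min at room temperature with compound (up to 114 uM), then FITC-alphaIIb peptide (100 nM) added for 15 min; fluorescence polarization read.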

The nature of experiment [6]: Primary qHTS for small molecule stabilizers of the endoplasmic reticulum resident proteome: Secreted ER Calcium Modulated Protein (SERCaMP) assay (AID 1508630). Further: on the % scale 0 is the no-effect control and ±100 the full control effect. In a few lines: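 The SH-SY5Y reporter protocol was run at 3 concentrations up to 38.3 uM (primary) or 11 concentrations (follow-up): 16 h compound, 100 nM thapsigargin for 4 h, then extracellular luciferase luminescence.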

For experiment [7], the target named is Papain (Carica papaya) (UniProt P00784). Description: Primary qHTS assay for inhibitors of the protease papain (AID 1645873).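 Further: papain turnover of Z-FR-AMC read as the AMC fluorescence gain over 10 min.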 Further: potency means the concentration at half of the fitted maximal effect.
Experiment [8] is described as follows: Primary qHTS for inhibitors of La Crosse Virus (LACV) - induced cell death in SH-SY5Y cells (AID 1508616).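 Further: top concentration of the series differs between compounds; 0% = infected DMSO wells and 100% = uninfected DMSO wells; higher means more rescue of cells from virus-induced death.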 In a few lines: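 Cytopathicity rescue screen: compounds pinned onto SH-SY5Y cells, which are then infected with LACV (MOI 0.01) and held 6 days at 37C. Percent activity is scaled between infected DMSO control and uninfected DMSO control.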
A short description of experiment [9]: Counterscreen qHTS for small molecule stabilizers of the endoplasmic reticulum resident proteome: GLuc-NoTag assay (AID 1508627).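 Further: series mostly up to about 76 µM; 0% = thapsigargin alone and -100% = DMSO vehicle control.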 The essentials: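 Secreted GLuc lacking the SERCaMP modification is measured in SH-SY5Y cells exposed to compound for 19 h and then to thapsigargin (100 nM, 4 h) to deplete ER calcium; hits retested at 11 concentrations, up to 76.6 uM.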
For orientation: Counterscreens check selectivity or assay interference.

Experiment [10] is described as follows: Confirmatory qHTS for small molecule stabilizers of the endoplasmic reticulum resident proteome: Secreted ER Calcium Modulated Protein (SERCaMP) assay (AID 1508628). Further: series mostly up to about 76 µM; on the % scale 0 is the no-effect control and ±100 the full control effect; nearly all actives have a fitted effect of over 40% in size. In a few lines: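 GLuc-SERCaMP-expressing SH-SY5Y cells, pretreated 16 h with compound, are challenged with thapsigargin to empty ER calcium stores; after 4 h, coelenterazine is added directly to the medium and luminescence is imaged.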

Experiment [11] in a line: Cell Viability qHTS for small molecule stabilizers of the endoplasmic reticulum resident proteome (AID 1508629).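 Further: human SH-SY5Y neuroblastoma cells carrying the GLuc-SERCaMP reporter; compound exposure about 46 h in total before the viability read; on the % scale 0 is the no-effect control and ±100 the full control effect.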 The conditions noted are these: cell viability counter-screen, 100 nM thapsigargin for final 4 h.

Consider 28 molecules from PubChem BioAssay (NCATS).

Structures are written as SMILES. A number with no mark means an inactive call. Records with an inconclusive call do not appear. The source made the active and inactive calls. The call rests on the fitted dose curve; in most records, active means well fitted curve in the direction sought with a large enough effect; inconclusive means small, poorly fitted or top-dose-only effect, or another doubt; inactive means no such curve, though single readings can be large; an effect the other way counts as inactive or inconclusive.

Chain of Papain (Carica papaya) (P00784 whole entry, looked up): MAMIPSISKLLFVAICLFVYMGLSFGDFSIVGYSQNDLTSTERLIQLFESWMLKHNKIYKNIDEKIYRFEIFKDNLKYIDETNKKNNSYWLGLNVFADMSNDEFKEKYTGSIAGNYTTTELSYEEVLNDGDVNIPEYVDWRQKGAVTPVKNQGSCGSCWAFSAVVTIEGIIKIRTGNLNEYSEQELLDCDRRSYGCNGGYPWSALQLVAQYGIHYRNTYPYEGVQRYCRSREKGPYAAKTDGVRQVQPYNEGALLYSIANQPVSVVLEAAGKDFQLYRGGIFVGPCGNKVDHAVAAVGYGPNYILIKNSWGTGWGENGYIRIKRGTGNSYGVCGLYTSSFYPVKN
Chain of Single-stranded DNA cytosine deaminase (Homo sapiens) (Q9GZX7 whole entry, looked up): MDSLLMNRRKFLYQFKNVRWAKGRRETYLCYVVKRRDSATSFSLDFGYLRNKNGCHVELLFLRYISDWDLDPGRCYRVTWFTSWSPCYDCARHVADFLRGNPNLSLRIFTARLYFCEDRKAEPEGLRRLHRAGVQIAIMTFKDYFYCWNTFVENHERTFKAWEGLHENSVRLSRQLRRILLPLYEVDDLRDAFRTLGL
Chain of Calcium and integrin-binding protein 1 (Homo sapiens) (Q99828 whole entry, looked up): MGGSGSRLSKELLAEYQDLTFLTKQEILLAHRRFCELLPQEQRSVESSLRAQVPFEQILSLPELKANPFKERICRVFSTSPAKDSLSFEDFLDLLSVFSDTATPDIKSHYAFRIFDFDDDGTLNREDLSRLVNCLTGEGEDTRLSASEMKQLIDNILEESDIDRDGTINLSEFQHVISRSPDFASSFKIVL

Regarding `CC(N)(Cc1ccc(O)c(O)c1)C(=O)O` (stereo unspecified), the Potency entry in [1], in experiment [3], in [4] and in experiment [5] was “inactive” in each case. Moreover, the result in experiment [2] was inactive.

Take `COc1ccc(-c2cc3ncc(C)n3c(Nc3ncccc3C(N)=O)n2)cc1OC`: the Potency in [1] is 3.16 µM (active). Also, in experiment [2], the result was inactive. In addition, the Potency entry in [3], in [4] and in experiment [5] was “inactive” in each case.

As to `Cn1c(=O)c2[nH]c(C3CCCC3)nc2n(C)c1=O`, the Potency result in experiment [1], in [3], in experiment [4], in experiment [5] and in experiment [6] was “inactive” throughout. Also, the molecule was called inactive in experiment [2].

Take `N=C(N)SCCN`: the Potency entry in experiment [1], in experiment [3], in experiment [4], in experiment [5], in experiment [6] and in [7] was “inactive” in each case. The result in experiment [2] was inactive.

Take `Cn1c(=O)[nH]c2ncn(C)c2c1=O`: the Potency result in [1], in experiment [3], in [4], in experiment [5], in [6] and in [7] was “inactive” in each case. In addition, the molecule was called inactive in experiment [2].

For the molecule `Cc1cc2c(cc1Cl)N(C(=O)Nc1ccnc3ccccc13)CC2`, the Potency entry in experiment [1], in experiment [3], in experiment [4], in experiment [8], in [6] and in [7] was “inactive” each time. Further, in experiment [2], the molecule was classed as inactive.

Turning to `N[C@@H](CCC(=O)N[C@H](CSN=O)C(=O)NCC(=O)O)C(=O)O`, the Potency result in [1], in experiment [3], in experiment [4], in [8], in [6] and in experiment [7] was “inactive” each time. The molecule was called inactive in [2].

As for `COCc1nc2c([nH]1)c(=O)n(C)c(=O)n2CC(C)C`, the Potency entry in experiment [1], in [3], in [4], in experiment [8], in experiment [6] and in experiment [7] was “inactive” each time. Further, the molecule was classed as inactive in [2].

As for `C[N+](C)(C)CC=O`, the Potency result in experiment [1], in [3], in [4], in experiment [5], in experiment [6] and in [7] was “inactive” in each case. The result in experiment [2] was inactive.

As to `N[C@@H](Cc1ccc(O)c(I)c1)C(=O)O`, the Potency result in experiment [1], in [3], in experiment [4], in experiment [8], in [6] and in [7] was “inactive” each time. Moreover, the molecule was called inactive in experiment [2].

With `CC(=O)C(C)=O`, the Potency entry in experiment [1], in experiment [3], in experiment [4], in experiment [8] and in [7] was “inactive” each time. Further, the call in experiment [2] was inactive.

On to `CN1C2CCC1CC(OC(c1ccccc1)c1ccccc1)C2` (stereo unspecified), for which the Potency entry in experiment [1], in [3], in experiment [4], in [5], in experiment [9] and in experiment [7] was “inactive” in each case. The result in [2] was inactive.

With `CCCn1c(=O)c2[nH]c(C3CCCC3)nc2n(CCC)c1=O`, the Potency entry in experiment [1], in [3], in experiment [4], in experiment [5], in [6] and in [7] was “inactive” throughout. The molecule was classed as inactive in experiment [2].

For `NC(N)=[N+]1CCc2ccccc2C1`, the Potency entry in [1], in experiment [3], in experiment [4], in experiment [5], in experiment [6] and in experiment [7] was “inactive” in each case. The outcome in [2] was inactive.

Consider `C=CCn1c(=O)c2c(nc(-c3ccc(S(=O)(=O)O)cc3)n2C)n(C)c1=O`, for which the Potency entry in [1], in experiment [3], in experiment [4], in experiment [8] and in [6] was “inactive” each time. In addition, the molecule was called inactive in [2]. The Potency in [7] was 25.1 µM (active).

`CC(C)(C)c1ccc(/C=C/C(=O)Nc2ccc3c(c2)OCCO3)cc1`: the Potency result in [1], in experiment [3], in [4], in experiment [5], in [6] and in experiment [7] was “inactive” throughout. Also, the molecule was called inactive in experiment [2].

Regarding `Nc1ccc2c3c(cccc13)C(=O)NC2=O`, the Potency result in experiment [1], in experiment [3], in experiment [4] and in experiment [6] was “inactive” throughout. The molecule was called inactive in [2]. The Potency in experiment [5] is 2.51 µM (active).

Consider `O=c1ccn([C@@H]2O[C@H](COP(=O)(O)OP(=O)(O)O)[C@@H](O)[C@H]2O)c(=O)[nH]1`, for which the Potency result in [1], in experiment [3], in experiment [4], in experiment [8], in [6] and in experiment [7] was “inactive” throughout. Also, in experiment [2], the molecule was classed as inactive.

Consider `CN1CCC2(CCN3CCc4c(oc5ccccc45)C3C2)N(C)C1=O` (stereo unspecified), for which the Potency entry in [1], in [3], in experiment [4], in [8], in experiment [6] and in experiment [7] was “inactive” each time. Also, the result in [2] was inactive.

Regarding `N=S(=O)(O)Cc1noc2ccccc12`, the Potency result in experiment [1], in [3], in experiment [4], in experiment [8], in [6] and in [7] was “inactive” in each case. Moreover, the molecule was called inactive in experiment [2].

For `CCCn1c(=O)c(C)cn2nc(N)nc12`, the Potency result in [1], in experiment [3], in [4], in experiment [5] and in experiment [6] was “inactive” in each case. For the same molecule, the molecule was called inactive in [2]. Moreover, the Potency in experiment [7] was 28.2 µM (active).

As for `CCCN(CCc1ccccc1)C1CCc2c(O)cccc2C1` (stereo unspecified), the Potency entry in experiment [1], in experiment [3], in experiment [4], in [8], in experiment [6] and in [7] was “inactive” each time. Further, in experiment [2], the call was inactive.

`COc1ccccc1N1CCN(CCCCN2C(=O)c3ccccc3C2=O)CC1`: the Potency entry in experiment [1], in [3], in experiment [4], in experiment [8], in experiment [6] and in [7] was “inactive” throughout. Further, the molecule was called inactive in experiment [2].

Regarding `CC(=O)N[C@@H](Cc1c[nH]c2ccccc12)C(=O)OCc1cc(C(F)(F)F)cc(C(F)(F)F)c1`, the Potency entry in experiment [1], in experiment [3], in experiment [4], in [8], in [6] and in [7] was “inactive” each time. Also, the outcome in experiment [2] was inactive.

As to `c1ccc2c(c1)CCC[C@H]2Nc1nc2ccccc2[nH]1`, the Potency entry in experiment [1], in experiment [3], in experiment [4], in [5], in [6] and in experiment [7] was “inactive” in each case. In experiment [2], the molecule was called inactive.

On to `COc1ccc(CCN(C)CCc2ccc(OC)c(OC)c2)cc1OC`, for which the Potency result in [1], in [3], in [4], in experiment [5], in experiment [9] and in experiment [10] was “inactive” throughout. Also, the Potency result in experiment [6] and in experiment [7] was “inactive” in each case. Also, in [2], the molecule was classed as inactive. Further, the max response in experiment [11] is 1.86%.

Regarding `Cc1cccc(C)c1OCC(N)C(C)C` (stereo unspecified), the Potency entry in experiment [1], in experiment [3], in experiment [4], in [5], in [6] and in [7] was “inactive” throughout. In experiment [2], the molecule was called inactive.

For the molecule `NC(Cc1cccc(-c2ccccc2CP(=O)(O)O)c1)C(=O)O` (stereo unspecified), the Potency entry in experiment [1], in [3], in experiment [4], in [8] and in experiment [7] was “inactive” throughout. The call in experiment [2] was inactive.
